The supplement of paper PMC11732987, “Enantioselective OTUD7B fragment discovery through chemoproteomics screening and high-throughput optimisation” (Communications Chemistry, 2025)

Key:
Assay in all cases: log2 ratio of Biotin-Ahx-Ub-VS probe labelling (fragment/DMSO); higher = less target engagement (more negative = stronger competition), active = hit call of the paper (q ≤ 0.05, log2 ratio ≤ -1)
Conditions in all cases: compound concentration: 200 uM; treatment time: 3 h
[1] = target: T1, USP42 (UniProt Q9H9J4)
T1 sequence (whole entry): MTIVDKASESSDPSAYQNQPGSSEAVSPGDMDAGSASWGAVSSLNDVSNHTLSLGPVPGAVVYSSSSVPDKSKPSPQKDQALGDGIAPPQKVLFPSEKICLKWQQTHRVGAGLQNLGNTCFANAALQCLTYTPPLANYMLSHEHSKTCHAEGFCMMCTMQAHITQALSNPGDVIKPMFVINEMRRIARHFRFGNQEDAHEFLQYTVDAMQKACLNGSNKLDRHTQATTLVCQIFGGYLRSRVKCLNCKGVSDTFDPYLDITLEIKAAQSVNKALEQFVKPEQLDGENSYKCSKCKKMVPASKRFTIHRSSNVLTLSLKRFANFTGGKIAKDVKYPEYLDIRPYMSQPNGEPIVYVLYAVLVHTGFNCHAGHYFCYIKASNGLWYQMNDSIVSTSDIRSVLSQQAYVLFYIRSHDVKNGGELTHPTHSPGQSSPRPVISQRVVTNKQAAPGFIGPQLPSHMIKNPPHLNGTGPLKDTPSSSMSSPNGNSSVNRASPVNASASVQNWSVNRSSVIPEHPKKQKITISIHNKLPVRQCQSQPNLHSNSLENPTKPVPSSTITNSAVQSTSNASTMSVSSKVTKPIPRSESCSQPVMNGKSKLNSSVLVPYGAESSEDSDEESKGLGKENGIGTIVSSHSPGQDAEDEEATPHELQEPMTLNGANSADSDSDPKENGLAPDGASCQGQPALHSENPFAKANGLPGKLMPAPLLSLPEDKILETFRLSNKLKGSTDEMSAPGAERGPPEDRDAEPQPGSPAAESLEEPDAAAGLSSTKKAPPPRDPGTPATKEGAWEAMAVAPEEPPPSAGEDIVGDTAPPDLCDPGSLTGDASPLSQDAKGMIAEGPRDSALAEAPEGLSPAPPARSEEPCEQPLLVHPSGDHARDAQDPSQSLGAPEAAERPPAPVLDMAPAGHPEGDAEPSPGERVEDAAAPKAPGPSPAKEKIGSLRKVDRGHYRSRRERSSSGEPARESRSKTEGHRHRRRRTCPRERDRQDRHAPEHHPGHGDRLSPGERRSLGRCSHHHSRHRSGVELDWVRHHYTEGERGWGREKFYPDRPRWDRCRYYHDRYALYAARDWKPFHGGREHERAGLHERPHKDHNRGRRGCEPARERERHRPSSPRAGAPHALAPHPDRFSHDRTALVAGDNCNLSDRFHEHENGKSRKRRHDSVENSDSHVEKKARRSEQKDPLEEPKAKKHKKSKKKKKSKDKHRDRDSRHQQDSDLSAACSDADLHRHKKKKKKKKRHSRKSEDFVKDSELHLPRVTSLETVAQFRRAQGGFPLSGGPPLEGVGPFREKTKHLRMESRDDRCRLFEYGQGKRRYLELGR
In short: (§1)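 HEK293T lysate, 495 µg per sample in Tris/CHAPS/IGEPAL buffer with protease inhibitors, was treated in triplicate with fragment at 200 µM or vehicle for 3 h and then with Biotin-Ahx-Ub-VS at 0.5 µM final for 1 h. Labelled DUBs were NeutrAvidin-enriched, digested with LysC and trypsin, and run by diaPASEF LC-MS/MS. Spectronaut label-free quantities were global-median-normalised, and values are average log2 fragment/vehicle ratios by unpaired t-test on proteins with ≥2 unique peptides.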

[2] = target: USP46 (UniProt P62068)
USP46, sequence (P62068 whole entry): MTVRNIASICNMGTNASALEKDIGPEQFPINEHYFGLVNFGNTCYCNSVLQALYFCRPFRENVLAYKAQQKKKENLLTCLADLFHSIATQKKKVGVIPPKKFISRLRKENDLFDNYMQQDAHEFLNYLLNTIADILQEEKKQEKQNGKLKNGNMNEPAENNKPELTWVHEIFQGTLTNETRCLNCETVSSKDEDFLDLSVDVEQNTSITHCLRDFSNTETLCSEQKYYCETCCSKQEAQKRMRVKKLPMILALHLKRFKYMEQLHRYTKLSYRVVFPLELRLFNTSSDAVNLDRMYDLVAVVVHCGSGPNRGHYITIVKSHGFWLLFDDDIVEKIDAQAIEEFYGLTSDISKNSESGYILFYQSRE
In short: as §1

[3] = target: T2, USP47 (UniProt Q96K76)
T2 sequence (whole entry): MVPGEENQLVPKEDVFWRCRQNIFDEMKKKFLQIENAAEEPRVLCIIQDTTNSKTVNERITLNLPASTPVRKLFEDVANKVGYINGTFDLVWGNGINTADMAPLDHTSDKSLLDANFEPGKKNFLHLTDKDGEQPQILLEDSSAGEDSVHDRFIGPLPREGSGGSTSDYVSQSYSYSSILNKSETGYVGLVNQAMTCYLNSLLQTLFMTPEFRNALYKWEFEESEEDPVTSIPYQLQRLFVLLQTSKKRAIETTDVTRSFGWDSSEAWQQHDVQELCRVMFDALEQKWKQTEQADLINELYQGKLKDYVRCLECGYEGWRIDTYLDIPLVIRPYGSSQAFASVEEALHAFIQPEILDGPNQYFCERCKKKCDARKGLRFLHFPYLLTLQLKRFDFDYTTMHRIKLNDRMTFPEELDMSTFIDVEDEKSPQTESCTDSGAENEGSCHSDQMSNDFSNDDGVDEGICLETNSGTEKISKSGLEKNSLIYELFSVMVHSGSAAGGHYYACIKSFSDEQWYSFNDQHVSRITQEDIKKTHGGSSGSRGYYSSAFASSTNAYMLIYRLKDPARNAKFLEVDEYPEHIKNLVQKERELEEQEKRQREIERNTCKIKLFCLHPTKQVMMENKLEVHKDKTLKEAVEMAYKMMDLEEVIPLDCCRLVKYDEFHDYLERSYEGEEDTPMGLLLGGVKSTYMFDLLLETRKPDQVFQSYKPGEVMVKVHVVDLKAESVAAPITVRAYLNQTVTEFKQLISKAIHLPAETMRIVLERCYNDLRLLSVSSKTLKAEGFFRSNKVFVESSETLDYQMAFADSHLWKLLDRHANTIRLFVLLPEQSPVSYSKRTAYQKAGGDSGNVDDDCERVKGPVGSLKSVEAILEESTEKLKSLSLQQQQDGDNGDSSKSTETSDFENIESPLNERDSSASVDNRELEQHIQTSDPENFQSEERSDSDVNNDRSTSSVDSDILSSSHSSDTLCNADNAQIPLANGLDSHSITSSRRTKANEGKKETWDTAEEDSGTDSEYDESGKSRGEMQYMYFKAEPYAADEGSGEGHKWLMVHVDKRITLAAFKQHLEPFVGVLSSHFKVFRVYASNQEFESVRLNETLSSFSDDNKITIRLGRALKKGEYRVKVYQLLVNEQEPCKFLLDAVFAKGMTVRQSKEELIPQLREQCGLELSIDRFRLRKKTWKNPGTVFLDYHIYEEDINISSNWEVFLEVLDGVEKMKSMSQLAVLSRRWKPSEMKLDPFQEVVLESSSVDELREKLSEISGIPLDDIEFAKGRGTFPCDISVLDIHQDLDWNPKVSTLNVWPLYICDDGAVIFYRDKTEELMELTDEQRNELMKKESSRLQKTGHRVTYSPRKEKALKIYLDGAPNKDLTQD
In short: as §1

[4] = target: T3, USP48 (UniProt Q86UV5)
T3 sequence (whole entry): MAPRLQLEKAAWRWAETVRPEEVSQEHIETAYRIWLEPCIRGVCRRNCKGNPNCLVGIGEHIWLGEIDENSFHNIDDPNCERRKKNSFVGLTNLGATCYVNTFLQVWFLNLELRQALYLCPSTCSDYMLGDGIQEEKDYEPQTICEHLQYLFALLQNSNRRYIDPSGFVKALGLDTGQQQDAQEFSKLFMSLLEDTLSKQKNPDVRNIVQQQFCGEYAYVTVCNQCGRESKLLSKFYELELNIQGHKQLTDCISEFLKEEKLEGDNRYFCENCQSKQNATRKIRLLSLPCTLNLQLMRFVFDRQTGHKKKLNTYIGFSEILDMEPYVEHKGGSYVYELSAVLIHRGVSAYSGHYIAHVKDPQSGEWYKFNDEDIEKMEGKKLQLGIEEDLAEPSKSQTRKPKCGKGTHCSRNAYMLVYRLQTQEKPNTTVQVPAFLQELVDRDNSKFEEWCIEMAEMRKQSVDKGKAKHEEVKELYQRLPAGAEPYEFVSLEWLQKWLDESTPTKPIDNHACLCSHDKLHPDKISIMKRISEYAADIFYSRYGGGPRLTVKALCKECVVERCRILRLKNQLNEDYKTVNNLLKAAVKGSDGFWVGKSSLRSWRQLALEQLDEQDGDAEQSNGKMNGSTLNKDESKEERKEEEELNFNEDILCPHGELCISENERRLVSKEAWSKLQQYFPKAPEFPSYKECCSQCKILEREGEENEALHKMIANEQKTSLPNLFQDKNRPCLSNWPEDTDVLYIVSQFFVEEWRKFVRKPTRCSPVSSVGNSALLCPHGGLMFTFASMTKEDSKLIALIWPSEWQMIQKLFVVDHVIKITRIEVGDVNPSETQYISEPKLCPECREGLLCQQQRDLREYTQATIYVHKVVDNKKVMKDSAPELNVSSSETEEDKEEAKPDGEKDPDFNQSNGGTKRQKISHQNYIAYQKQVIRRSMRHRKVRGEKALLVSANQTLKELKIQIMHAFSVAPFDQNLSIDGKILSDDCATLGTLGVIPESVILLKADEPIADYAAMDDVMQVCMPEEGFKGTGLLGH
In short: as §1

[5] = target: T4, USP5 (UniProt P45974)
T4 sequence (whole entry): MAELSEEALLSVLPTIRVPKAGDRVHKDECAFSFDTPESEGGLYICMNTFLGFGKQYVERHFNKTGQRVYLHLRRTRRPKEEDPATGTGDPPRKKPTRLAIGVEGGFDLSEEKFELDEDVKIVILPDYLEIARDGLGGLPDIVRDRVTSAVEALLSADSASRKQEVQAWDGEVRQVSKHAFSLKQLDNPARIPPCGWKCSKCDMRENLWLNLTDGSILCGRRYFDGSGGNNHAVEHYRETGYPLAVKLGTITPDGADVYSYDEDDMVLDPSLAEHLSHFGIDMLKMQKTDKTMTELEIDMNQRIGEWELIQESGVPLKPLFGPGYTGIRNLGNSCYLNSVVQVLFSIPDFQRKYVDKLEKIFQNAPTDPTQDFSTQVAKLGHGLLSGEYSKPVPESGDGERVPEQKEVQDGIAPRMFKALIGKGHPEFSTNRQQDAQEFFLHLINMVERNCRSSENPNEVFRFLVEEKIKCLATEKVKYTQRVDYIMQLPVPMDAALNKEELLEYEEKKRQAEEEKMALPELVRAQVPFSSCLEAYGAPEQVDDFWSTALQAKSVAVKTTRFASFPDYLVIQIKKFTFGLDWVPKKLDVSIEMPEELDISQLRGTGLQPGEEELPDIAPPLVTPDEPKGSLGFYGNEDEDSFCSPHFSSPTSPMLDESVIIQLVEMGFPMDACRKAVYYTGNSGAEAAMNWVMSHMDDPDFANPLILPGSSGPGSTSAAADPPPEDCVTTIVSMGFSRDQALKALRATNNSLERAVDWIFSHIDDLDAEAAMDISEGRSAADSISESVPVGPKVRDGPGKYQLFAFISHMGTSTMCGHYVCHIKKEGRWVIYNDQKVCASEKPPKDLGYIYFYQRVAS
In short: as §1

[6] = target: USP54 (UniProt Q70EL1)
In short: as §1

[7] = target: USP7 (UniProt Q93009)
USP7, sequence (Q93009 whole entry, looked up): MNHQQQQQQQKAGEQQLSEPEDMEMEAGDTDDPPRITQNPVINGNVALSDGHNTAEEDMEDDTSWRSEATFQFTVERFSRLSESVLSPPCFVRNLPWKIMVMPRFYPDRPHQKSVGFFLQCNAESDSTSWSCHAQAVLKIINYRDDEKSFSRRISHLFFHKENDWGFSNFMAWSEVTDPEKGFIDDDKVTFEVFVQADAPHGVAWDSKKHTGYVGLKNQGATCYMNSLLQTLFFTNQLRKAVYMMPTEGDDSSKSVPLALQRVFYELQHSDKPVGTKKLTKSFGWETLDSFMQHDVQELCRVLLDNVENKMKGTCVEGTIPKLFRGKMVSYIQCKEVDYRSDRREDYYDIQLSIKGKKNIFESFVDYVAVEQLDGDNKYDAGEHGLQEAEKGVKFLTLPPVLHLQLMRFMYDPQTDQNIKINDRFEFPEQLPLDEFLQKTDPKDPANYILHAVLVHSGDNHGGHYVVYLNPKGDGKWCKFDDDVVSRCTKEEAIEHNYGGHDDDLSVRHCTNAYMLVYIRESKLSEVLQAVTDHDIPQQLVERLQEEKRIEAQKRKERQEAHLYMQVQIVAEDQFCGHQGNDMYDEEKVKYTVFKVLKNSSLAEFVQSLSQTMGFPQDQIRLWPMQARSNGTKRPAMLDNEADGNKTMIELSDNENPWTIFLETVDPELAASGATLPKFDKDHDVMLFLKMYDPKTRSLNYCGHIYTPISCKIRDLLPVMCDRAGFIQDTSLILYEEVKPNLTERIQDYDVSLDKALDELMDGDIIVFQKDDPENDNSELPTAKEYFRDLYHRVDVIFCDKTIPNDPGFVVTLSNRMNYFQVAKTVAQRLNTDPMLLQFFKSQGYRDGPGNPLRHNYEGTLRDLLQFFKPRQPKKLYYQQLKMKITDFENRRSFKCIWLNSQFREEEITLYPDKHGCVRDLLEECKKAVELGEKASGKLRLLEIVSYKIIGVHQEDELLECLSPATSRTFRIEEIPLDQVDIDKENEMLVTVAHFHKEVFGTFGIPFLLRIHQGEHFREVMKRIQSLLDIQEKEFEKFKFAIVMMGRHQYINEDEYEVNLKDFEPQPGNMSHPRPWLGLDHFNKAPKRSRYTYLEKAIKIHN
In short: as §1

[8] = target: T5, USP8 (UniProt P40818)
T5 sequence (whole entry): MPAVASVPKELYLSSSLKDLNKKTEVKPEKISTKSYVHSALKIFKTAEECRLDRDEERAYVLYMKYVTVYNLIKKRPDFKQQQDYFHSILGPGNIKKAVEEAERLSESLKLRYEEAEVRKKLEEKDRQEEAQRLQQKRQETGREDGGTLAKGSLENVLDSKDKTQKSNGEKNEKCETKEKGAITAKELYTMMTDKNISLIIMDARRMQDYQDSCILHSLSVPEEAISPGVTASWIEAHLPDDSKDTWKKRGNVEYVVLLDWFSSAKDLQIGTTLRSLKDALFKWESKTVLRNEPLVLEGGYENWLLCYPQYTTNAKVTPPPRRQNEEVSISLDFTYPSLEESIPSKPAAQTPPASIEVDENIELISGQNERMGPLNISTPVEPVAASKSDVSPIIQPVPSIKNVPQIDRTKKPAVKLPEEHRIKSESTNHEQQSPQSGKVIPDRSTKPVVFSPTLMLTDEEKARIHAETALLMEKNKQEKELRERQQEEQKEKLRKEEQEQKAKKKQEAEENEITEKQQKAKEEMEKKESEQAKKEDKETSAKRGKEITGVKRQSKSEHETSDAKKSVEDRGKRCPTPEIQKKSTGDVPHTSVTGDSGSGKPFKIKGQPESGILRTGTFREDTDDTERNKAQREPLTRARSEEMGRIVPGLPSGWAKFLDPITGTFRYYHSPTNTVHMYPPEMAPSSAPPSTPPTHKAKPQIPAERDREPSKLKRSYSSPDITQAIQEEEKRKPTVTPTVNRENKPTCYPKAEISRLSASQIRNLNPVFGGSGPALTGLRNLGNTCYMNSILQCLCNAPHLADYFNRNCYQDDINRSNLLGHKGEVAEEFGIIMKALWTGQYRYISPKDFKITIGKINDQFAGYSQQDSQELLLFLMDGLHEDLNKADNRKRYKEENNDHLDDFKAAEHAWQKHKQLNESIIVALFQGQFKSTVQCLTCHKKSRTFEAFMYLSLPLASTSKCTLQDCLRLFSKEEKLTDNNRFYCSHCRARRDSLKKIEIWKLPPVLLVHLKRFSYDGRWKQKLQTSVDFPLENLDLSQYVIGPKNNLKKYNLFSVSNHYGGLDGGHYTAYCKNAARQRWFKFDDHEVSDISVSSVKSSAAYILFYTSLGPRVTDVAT
In short: as §1

[9] = target: USP9X (UniProt Q93008)
USP9X, sequence (Q93008 whole entry): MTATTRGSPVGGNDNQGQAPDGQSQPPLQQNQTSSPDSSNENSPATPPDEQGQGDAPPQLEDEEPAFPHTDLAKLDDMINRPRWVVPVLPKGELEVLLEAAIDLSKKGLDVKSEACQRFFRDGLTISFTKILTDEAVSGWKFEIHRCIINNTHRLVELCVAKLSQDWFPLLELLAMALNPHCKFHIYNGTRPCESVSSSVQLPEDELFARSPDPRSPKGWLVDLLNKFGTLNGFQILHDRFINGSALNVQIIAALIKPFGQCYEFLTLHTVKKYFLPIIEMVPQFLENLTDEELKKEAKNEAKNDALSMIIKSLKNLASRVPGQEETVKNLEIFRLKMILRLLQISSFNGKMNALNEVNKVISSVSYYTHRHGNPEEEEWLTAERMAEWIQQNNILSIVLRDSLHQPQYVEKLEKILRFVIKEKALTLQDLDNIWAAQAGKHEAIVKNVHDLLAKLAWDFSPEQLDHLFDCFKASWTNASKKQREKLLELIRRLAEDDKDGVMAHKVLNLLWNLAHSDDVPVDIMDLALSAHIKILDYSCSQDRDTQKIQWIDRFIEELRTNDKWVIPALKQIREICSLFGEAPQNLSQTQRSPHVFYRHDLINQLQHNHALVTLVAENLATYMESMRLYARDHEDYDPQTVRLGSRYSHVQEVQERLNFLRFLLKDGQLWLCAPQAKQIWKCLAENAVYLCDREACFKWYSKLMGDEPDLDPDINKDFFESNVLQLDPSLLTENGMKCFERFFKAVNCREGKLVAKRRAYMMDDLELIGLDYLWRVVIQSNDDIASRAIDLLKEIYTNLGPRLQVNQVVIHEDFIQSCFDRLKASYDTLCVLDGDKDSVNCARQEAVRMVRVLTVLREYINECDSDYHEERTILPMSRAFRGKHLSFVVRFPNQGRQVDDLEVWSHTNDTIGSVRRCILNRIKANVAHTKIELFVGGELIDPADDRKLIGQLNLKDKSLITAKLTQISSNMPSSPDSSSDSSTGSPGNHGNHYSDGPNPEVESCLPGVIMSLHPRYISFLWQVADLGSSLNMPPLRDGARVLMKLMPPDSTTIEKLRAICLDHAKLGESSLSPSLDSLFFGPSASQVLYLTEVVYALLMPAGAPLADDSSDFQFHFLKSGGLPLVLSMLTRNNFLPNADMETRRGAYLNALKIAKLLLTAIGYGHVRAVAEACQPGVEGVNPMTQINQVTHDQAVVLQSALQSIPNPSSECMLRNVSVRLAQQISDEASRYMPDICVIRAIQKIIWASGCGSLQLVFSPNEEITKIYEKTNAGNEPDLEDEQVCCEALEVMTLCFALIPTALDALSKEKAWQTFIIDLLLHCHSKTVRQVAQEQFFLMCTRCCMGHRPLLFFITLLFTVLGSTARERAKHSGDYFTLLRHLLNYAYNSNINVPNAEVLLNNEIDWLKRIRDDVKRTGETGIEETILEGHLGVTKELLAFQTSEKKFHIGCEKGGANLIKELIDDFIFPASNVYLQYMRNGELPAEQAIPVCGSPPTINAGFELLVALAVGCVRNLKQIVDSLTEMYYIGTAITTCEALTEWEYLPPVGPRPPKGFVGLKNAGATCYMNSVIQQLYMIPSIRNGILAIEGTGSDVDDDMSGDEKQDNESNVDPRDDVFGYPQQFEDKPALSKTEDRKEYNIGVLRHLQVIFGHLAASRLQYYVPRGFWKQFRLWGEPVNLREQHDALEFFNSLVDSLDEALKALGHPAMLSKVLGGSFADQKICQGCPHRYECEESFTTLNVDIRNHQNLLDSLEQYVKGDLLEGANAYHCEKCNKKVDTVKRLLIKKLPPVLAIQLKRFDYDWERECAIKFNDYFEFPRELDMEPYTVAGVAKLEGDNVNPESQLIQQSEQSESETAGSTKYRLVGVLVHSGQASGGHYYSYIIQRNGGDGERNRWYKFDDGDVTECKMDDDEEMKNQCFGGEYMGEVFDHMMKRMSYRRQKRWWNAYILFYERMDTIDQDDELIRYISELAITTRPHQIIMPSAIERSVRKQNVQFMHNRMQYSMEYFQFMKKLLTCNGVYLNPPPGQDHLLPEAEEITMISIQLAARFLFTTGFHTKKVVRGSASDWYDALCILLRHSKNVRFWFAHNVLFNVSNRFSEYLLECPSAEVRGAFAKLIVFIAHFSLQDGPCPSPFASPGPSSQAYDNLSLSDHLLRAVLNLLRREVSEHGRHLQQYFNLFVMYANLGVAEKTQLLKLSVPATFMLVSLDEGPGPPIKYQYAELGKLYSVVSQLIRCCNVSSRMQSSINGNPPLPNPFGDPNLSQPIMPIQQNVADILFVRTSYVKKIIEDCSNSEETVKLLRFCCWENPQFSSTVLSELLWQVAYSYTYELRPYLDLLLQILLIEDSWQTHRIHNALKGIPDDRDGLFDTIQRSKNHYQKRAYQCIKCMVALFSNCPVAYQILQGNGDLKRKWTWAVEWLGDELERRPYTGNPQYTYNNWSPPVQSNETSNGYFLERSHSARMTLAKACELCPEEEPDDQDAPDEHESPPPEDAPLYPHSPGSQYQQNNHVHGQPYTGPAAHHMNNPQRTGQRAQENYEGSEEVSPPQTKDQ
In short: as §1

[10] = target: UniProt O00487
UniProt O00487, sequence (O00487 whole entry): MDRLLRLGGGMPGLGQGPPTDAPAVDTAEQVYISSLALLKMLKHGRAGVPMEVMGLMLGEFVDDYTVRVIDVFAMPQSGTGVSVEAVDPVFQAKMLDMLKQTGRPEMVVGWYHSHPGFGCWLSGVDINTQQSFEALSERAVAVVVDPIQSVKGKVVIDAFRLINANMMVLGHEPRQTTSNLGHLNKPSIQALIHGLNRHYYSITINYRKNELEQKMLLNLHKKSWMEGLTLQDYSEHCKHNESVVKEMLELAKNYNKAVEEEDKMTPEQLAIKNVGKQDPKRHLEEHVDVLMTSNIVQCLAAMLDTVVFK
In short: as §1

Measured: log2 ratio of Biotin-Ahx-Ub-VS probe labelling

CC1CCc2onc(CNC(=O)CCl)c2C1 (stereo not given)
inactive: [1] 0.0513 | [2] 0.0919 | [3] -0.0836 | [4] 0.185 | [5] 0.386 | [6] 0.0792 | [7] -0.00387 | [8] -0.212 | [9] -0.154 | [10] 0.0127
